NIH3T3 tox: Cytotoxic Profiling in NIH 3T3 Cell Line of Diverse Libraries Using Quantitative High-Throughput Screening; hit rate 4.3% among 94,000; Potency, µM (doses to about 96.7 µM), without a hit: top-dose activity change, negative = cytotoxicity, actives largely listed as inhibitors; NIH 3T3 viability, CellTiter-Glo ATP luminescence, 48-72 h; note: nearly all actives have a fitted effect of over 55% in size
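Luminescent ATP readout (CellTiter-Glo, 10 min RT) after 48 or 72 hr compound exposure of NIH 3T3 cells seeded at 400 cells/well in 1536-well format; quantitative HTS.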
Luciferase inh: Firefly luciferase inhibition profiling of diverse chemical library using quantitative high-throughput screening | Luciferin 4-monooxygenase (Photinus pyralis), P08659 | purified P. pyralis luciferase, luminescence, biochemical | Potency, µM (series often up to 115 µM), usual class: inhibitors | hit rate 2.5% among 76,000; note: nearly all actives have a fitted effect of over 65% in size
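Purified P. pyralis luciferase (10nM final) in 50mM Tris acetate pH 7.5, 10mM Mg acetate, 0.01% Tween-20, 0.05% BSA with 10uM D-luciferin and 10uM ATP. Compounds titrated qHTS. Luminescence imaged on CCD.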
NPR1 antag: Natriuretic polypeptide receptor (hNpr1) antagonism - Primary qHTS | Atrial natriuretic peptide receptor 1 (Homo sapiens), P16066 | HEK293 hNpr1 GloSensor cGMP, ANP-stimulated luminescence | Potency, µM (series often up to 46.3 µM), without a hit: at the top dose activity change, negative = inhibition, hits mostly inhibitors | hit rate 1.6% among 76,000 | AID 1347048, 2019; calls by dose curve; note: nearly all actives have a fitted effect of over 60% in size
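Compound pre-incubated 30 min at room temperature on GloSensor-loaded HEK293 cells stably carrying hNpr1 and the pGS-40F cGMP biosensor. Stimulation uses hNppA at 0.1 nM final; luminescence is taken at baseline and 20 min post-agonist.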
SNCA expr inh: Primary qHTS assay for inhibitors of alpha-synuclein gene (SNCA) expression; HEK-293 SNCA-luciferase knock-in, luminescence, 24 h; Potency, µM (doses to about 57.2 µM), without a hit: at the top dose activity change, negative = inhibition, actives largely listed as inhibitors; hit rate 0.17% among 140,000;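 note: plate controls were DMSO cells for no effect and cell-free wells for full effect; nearly all actives have a fitted effect of over 45% in size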
HEK cytotox: Cytotoxic Profiling in HEK 293 Cell Line of Diverse Libraries Using Quantitative High-Throughput Screening; hit rate 6.6% among 94,000; HEK 293 viability, ATP luminescence (CellTiter-Glo), 48-72 h; Potency, µM (series often up to 115 µM), inactives show top-dose activity change, negative = cytotoxicity, actives largely listed as inhibitors; AID 1345083, 2018; note: nearly all actives have a fitted effect of over 60% in size
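CellTiter-Glo luminescence (cellular ATP) was read after 48 or 72 hr of compound exposure at 37 degree Celsius. Cells were HEK 293 plated at 250 cells/well.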
HEK293 viab: GF-AFC viability counterscreen for inhibitors of alpha-synuclein gene (SNCA) expression; HEK-293-SNCA-luc viability, GF-AFC fluorescence, 24 h; Potency, µM (titrated, usually from 57.1 µM), without a hit: top-dose activity change, negative = cytotoxicity, actives largely listed as cytotoxic; hit rate 0.12% among 150,000;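 note: 0% = DMSO-treated cells and -100% = medium-only wells without cells; nearly all actives have a fitted effect of over 30% in size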
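Cytotoxicity counterscreen: after 24 h compound treatment of genome-edited SNCA-luciferase HEK-293 cells, live-cell protease substrate GF-AFC read by fluorescence after 30 min; activity scaled between DMSO (0%) and medium-only (-100%), curves Hill-fitted.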
An asterisk follows results filed as active; i = inactive; ? = inconclusive; . = no result shown; [ ] = another dose, or the depositor's remark. Shown are actives, neighbours in structure and some others; about 7.4% of the full set was active somewhere. Unless noted, calls come from the whole dose curve; as a rule, active = well fitted curve in the direction sought with a large enough effect; inconclusive = small, poorly fitted or top-dose-only effect, or another doubt; inactive = no such curve, though single readings can be large; an effect the other way counts as inactive or inconclusive. Unless noted, % is set by controls: 0 for no effect and ±100 for the full control effect; potency is the fitted concentration of half-maximal effect.

SMILES | NIH3T3 tox | Luciferase inh | NPR1 antag | SNCA expr inh | HEK cytotox | HEK293 viab
COCCCNC(=O)C(C)(C)Oc1nn(Cc2cccc(Cl)c2)c2ccccc12 | ? | i | ? | 31.6µM* | ? | ?
Cc1ccccc1CN1CCc2nc(C(=O)N3CCOCC3)oc2CC1 | ? | ? | ? | 51.7%[87.6 µM] | ? | -2.3%[87.6 µM]
COC(=O)CNC(=O)C1CCCN(Cc2cccc(-c3ccccc3OC)c2)C1 (stereo unspecified) | ? | . | . | 1.7% | -25.6% | 3.9%
COc1cc(OC)cc(C(=O)N2CCCN(c3cc(-c4ccc(F)cc4)[nH]n3)CC2)c1 | -27.3% | i | -5.6% | -15.5% | ? | 0.3%
Cc1cccc(-c2nc(CN3CCC(c4nc(-c5cccn5C)no4)C3)no2)c1 (stereo unspecified) | ? | . | . | 89.6% | ? | 1.9%
O=C(Cc1ccccc1)Nc1ccc([C@@H](O)[C@H]2COCC(=O)N2Cc2ccccc2)cc1 | -18.2%[174 µM] | i | 2.3%[70.6 µM] | ? | -13.2%[172 µM] | -4.2%[87.6 µM]
O=C(CNC(=O)c1ccc(-c2cnc3ccccc3c2)cc1)NCC1CCCCC1 | ? | . | . | . | 39.8µM* | .
O=C(N[C@@H]1CN(C(=O)Nc2ccc(OC(F)(F)F)cc2)CCC[C@H]1O)c1ccc(OCCN2CCOCC2)cc1 | ? | ? | -2.0% | 1.6% | ? | -6.4%
Fc1ccccc1CN1CCC[C@H]1c1nc(-c2ccnc(N3CCOCC3)c2)no1 | ? | i | -24.4%[70.6 µM] | 17.8%[87.6 µM] | 89.1µM* | -4.8%[87.6 µM]
O=C(c1cccc(Cl)c1)N1CCc2nc(-c3ccc(Cl)cc3)nc(-c3ccccc3)c2C1 | ? | ? | 2.4% | 100.5% | ? | 5.4%
Cc1ccsc1C(=O)N1CCC2(CC1)CC(N1CCOCC1)CCO2 (stereo unspecified) | -21.5% | . | . | -7.7% | -9.8% | -9.5%
COCCCNC(=O)c1ccc2nc(-c3ccncc3)oc2c1 | -6.5%[138 µM] | . | . | -5.0%[87.6 µM] | -0.7%[172 µM] | 3.9%[87.6 µM]
FC(F)(F)c1ccc(N2C3CCC2CN(Cc2cccc(-c4cccs4)c2)C3)cc1 | ? | . | . | -1.0% | -15.6% | 0.8%
COc1ccccc1-c1ccc2c(C(=O)NCc3ccc(F)cc3)nn(C)c2n1 | -28.7% | . | . | 5.0% | -28.5% | ?
CCOc1ccc(-c2cc3c(=O)n(CCNC(=O)c4ccccc4OC)ccn3n2)cc1 | i | 15.8µM* | -23.7% | ? | ? | ?
CNC(=O)c1cc(C)nc2onc(C3CCCN(C(=O)COC)C3)c12 (stereo unspecified) | i | . | . | . | 3.4%[172 µM] | .
O=C(NC1CCCC1)c1csc(N2CCN(c3cccc(Cl)c3)CC2)n1 | ? | i | -18.8% | ? | 35.5µM* | -26.8%
Cc1ccc(Cn2c(C3CCN(C(=O)Cc4cccs4)CC3)n[nH]c2=O)cc1 | ? | i | 4.8% | -6.4% | -7.3% | 5.2%
COc1ccccc1-c1cccc(C(=O)N2CCN(C(=O)c3ccc(Cl)cc3)CC2)c1 | 31.6µM* | . | . | ? | ? | -4.4%[12.5 µM]
COc1ccccc1NC(=O)Cn1c(N(C)Cc2ccccc2)nc(C)cc1=O | ? | i | -26.0% | -15.9% | ? | 1.3%
CCCc1nnc(C[C@@H]2C[C@@H](C(C)C)[C@H](CN3CCN(c4ncccn4)CC3)C=C2C)o1 | ? | i | 2.5% | -25.7% | 39.8µM* | -23.4%
O=C(CNC(=O)c1cccc(-c2ccc(C(F)(F)F)cc2)c1)NCc1cccc(Cl)c1 | ? | . | . | ? | 28.2µM* | 4.9%[12.5 µM]
CN1CCN(c2ccc3ncc(Nc4ccccc4-c4ccccc4)n3n2)CC1 | 25.1µM* | i | ? | ? | 39.8µM* | -12.1%[87.6 µM]
CN(C)c1ccc(C(=O)N2CCN(C(=O)c3ccc(N(C)C)cc3)[C@H](C(=O)N[C@H](Cc3c[nH]c4ccccc34)C(N)=O)C2)cc1 | -21.8% | i | 0.2% | 1.3% | -9.5% | 1.9%
COCC(=O)N1CCCC(C(=O)N2CCC(N3CCOCC3=O)CC2)C1 (stereo unspecified) | 2.4% | . | . | -4.7% | i | 6.5%
SMILES | NIH3T3 tox | Luciferase inh | NPR1 antag | SNCA expr inh | HEK cytotox | HEK293 viab
O=C1NC2(CN(Cc3ccccc3C(F)(F)F)C2)Oc2ccccc21 | ? | i | -0.8% | 5.6% | 39.8µM* | 4.6%
O=C(NCc1cccc(F)c1)c1cc(-c2cccc(C(F)(F)F)c2)c2nncn2n1 | -17.6% | . | . | ? | -2.0% | -2.5%
COCCN1CCCCCC(O)c2cc(C(=O)N(C)Cc3ccc(N4CCCCC4)cc3)ccc21 (stereo unspecified) | 39.8µM* | i | -24.4% | -29.8% | ? | -20.7%
COc1ccc(S(=O)(=O)N[C@H]2C[C@@H](c3nc(-c4ccc5c(c4)OCO5)no3)N(C)C2)cc1 | ? | i | ? | 5.9% | ? | -27.6%
CCCNC(=O)Cc1ccc(N(Cc2ccc(F)cc2)C(=O)c2ccco2)cc1 | ? | i | -1.1% | 3.1% | 89.1µM* | 8.0%
COc1ccccc1CNC(=O)C1CCN(c2nccc(Nc3ccccc3F)n2)CC1 | ? | . | . | 22.0% | ? | -9.0%[12.5 µM]
O=C(NCC1CC1)c1cc(-c2ccsc2)c2nncn2n1 | i | . | . | 6.0%[87.6 µM] | i | 9.6%[87.6 µM]
COc1cccc(CC(=O)N2CCC(c3n[nH]c(=O)n3-c3ccc(C)cc3)CC2)c1 | 10µM* | i | 9.7% | 5.0% | -0.3% | -0.2%
COc1ccc(-c2nc(C)nc3c2CN(C(=O)Nc2ccc(Cl)cc2)CC3)cc1 | ? | . | . | 1.3% | ? | -8.4%
C=CCNC(=O)CCc1c(C)nn(-c2ccc(F)cc2)c1Oc1ccc(F)cc1F | ? | i | -14.5% | -15.8% | 35.5µM* | -11.6%
CC1=C[C@@H](CNC(=O)c2cnccn2)[C@H](C(C)C)C[C@H]1Cc1nc2ccccc2[nH]1 | ? | i | ? | ? | ? | -24.1%[87.6 µM]
CSc1ccc(-c2cccc(C(=O)NCC(=O)NCc3ccccc3)c2)cc1 | ? | . | . | -11.1% | ? | -25.0%
CC(C)CNc1nccc(C2(c3ccccc3Cl)CCNCC2)n1 | 28.2µM* | i | -5.9% | 12.5% | 25.1µM* | -14.2%
Cc1cccc(N2CCN(C(=O)CCc3conc3-c3ccccc3)CC2)c1C | ? | i | -5.5% | -23.7% | 44.7µM* | 2.3%
Cc1nc2c(-c3ccccc3)c(C)nn2c(C)c1CCC(=O)NCc1cccc(Cl)c1 | . | . | . | 13.3% | . | 2.6%
Cc1cccc(-c2noc([C@@H]3Cc4nc[nH]c4CN3Cc3cccc(C#N)c3)n2)c1 | ? | i | -6.2%[70.6 µM] | ? | ? | -19.4%[87.6 µM]
COc1ccccc1-c1cccc(CN2CCCC(C(=O)NC(C)C)C2)c1 (stereo unspecified) | 39.8µM* | . | . | -18.4% | ? | 3.9%
COc1ccc(-c2cn3cc(C(=O)NCc4ccccn4)nc3s2)cc1 | ? | . | . | -10.8% | ? | -4.0%
